# Reference: PubChem BioAssay (Tox21)
# A number with no mark means an inactive call. Results filed as inconclusive are left out. Where a call stands in place of a potency, no number is given. Activity calls are given as the source filed them. Unless noted, calls follow the shape of the dose curve; as a rule, active = well fitted curve in the direction sought with a large enough effect in the repeat runs; inconclusive = weak or mixed curves; inactive = no such curve, though single readings can be large; an effect the other way counts as inactive or inconclusive.
# What was measured:
# [1] = target: Estrogen receptor beta (Homo sapiens) (UniProt Q92731); assay: qHTS assay to identify small molecule agonists of the estrogen receptor beta (ER-beta) signaling pathway (AID 1259377; active = well fitted activation curve with a large enough effect in the signal ratio in the repeat runs, not every such curve was filed as active; the % refers to the signal ratio)
# Sequence of Estrogen receptor beta (Homo sapiens) (Q92731 whole entry, looked up): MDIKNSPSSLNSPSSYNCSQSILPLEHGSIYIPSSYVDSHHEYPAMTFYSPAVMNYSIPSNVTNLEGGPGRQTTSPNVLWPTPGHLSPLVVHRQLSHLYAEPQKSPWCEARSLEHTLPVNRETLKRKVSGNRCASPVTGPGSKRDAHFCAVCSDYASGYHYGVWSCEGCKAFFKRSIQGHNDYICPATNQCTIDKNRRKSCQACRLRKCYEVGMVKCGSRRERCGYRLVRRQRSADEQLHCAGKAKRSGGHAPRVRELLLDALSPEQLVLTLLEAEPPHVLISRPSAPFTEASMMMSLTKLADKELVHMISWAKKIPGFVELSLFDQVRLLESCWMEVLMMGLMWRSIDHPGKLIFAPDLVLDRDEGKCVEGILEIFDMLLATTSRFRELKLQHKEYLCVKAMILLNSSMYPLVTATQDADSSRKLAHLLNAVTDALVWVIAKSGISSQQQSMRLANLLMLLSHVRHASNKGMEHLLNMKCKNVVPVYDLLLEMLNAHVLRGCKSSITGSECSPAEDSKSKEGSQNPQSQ
# How it was run: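 ER-beta-UAS-bla HEK293T (GripTite) cells carrying a UAS-driven beta-lactamase reporter, in medium with 2% charcoal-stripped FBS, were exposed to compounds for 16 hr at 37C; LiveBLAzer B/G FRET substrate was then added and fluorescence read after 2 hours at room temperature.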
# [2] = target: Estrogen receptor beta (Homo sapiens) (UniProt Q92731); assay: qHTS assay to identify small molecule antagonists of the estrogen receptor beta (ER-beta) signaling pathway (AID 1259378; active = well fitted inhibition curve with a large enough effect in the signal ratio in the repeat runs, not every such curve was filed as active; the % refers to the signal ratio; also: potency is read from the fitted curve at half-maximal effect)
# How it was run: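 ER-beta-UAS-bla HEK293T (GripTite) cells in 2% charcoal-stripped FBS medium were preincubated 6 hr at 37C, dosed with compound, then stimulated with 1 nM E2 (final) for 16 hr; beta-lactamase reporter read by B/G FRET fluorescence after 2 hr substrate loading.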
# [3] = qHTS assay to identify small molecule agonists of the androgen receptor (AR) signaling pathway in the presence of an antagonist - cell viability counter screen (AID 1259379); also: nearly all actives have a fitted effect of over 25% in size; also: potency is read from the fitted curve at half-maximal effect
# How it was run: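 Seed MDA-kb2 at 3,000 cells/well; incubate 5 hr, 37C, 0% CO2. Add nilutamide to 3.0uM final, then pin compounds at 15 concentrations. Incubate 16 hr. Add CellTiter-Fluor at 15 hr, read fluorescence after 1 hr.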
# [4] = target: Androgen receptor (Homo sapiens) (UniProt P10275); assay: qHTS assay to identify small molecule agonists of the androgen receptor (AR) signaling pathway in the presence of an antagonist (AID 1259381; calls by dose curve; also: nearly all actives have a fitted effect of over 15% in size; also: potency is read from the fitted curve at half-maximal effect)
# Sequence of Androgen receptor (Homo sapiens) (P10275 whole entry, looked up): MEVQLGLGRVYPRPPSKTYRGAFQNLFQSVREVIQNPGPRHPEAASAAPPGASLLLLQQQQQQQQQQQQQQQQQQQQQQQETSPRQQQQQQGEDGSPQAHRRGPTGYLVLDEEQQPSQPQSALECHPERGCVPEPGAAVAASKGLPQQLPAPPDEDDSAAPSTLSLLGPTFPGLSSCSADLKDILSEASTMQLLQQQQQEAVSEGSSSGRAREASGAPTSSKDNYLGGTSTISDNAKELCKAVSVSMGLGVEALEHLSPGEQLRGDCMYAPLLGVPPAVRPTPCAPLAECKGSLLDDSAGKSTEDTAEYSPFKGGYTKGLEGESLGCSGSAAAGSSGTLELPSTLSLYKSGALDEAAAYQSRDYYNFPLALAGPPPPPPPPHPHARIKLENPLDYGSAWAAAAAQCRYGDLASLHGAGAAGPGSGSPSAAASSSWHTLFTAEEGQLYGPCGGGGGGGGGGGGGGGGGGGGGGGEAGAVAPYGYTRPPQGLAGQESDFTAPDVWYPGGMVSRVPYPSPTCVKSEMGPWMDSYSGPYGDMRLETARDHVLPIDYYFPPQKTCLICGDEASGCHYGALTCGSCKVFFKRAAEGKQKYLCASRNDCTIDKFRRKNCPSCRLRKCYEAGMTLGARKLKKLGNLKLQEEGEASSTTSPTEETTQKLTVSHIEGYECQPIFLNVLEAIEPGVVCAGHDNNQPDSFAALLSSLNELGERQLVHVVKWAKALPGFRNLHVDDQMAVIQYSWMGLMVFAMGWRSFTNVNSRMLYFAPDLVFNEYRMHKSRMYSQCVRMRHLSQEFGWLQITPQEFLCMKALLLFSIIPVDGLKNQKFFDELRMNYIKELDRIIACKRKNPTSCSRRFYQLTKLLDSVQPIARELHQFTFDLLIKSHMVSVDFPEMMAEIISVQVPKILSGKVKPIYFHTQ
# How it was run: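 Test compounds at 15 concentrations were incubated for 16hr with MDA-kb2 reporter cells in presence of 3.0uM nilutamide (final). Signal: ONE-Glo luciferase luminescence.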
# [5] = qHTS assay to identify small molecule antagonists of the estrogen receptor beta (ER-beta) signaling pathway - cell viability counter screen (AID 1259382); also: nearly all actives have a fitted effect of over 55% in size; also: potency is read from the fitted curve at half-maximal effect
# How it was run: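 In this multiplexed counter screen, cells were seeded at 2,000 per well in medium with 2% charcoal-stripped FBS and incubated 6 hr before compound and 1nM final E2 were added. Sixteen hours later, ATP-based luminescence reported viability.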
# [6] = qHTS assay to identify small molecule agonists of the estrogen receptor alpha (ER-alpha) signaling pathway in the presence of an antagonist - cell viability counter screen (AID 1259386);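 also: cells exposed to compounds for 22 h at 37 °C before the viability read; nearly all actives have a fitted effect of over 30% in size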; also: potency is read from the fitted curve at half-maximal effect
# How it was run: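 Viability counter screen using VM7Luc4E2 (full-length ER-alpha, four ERE-luciferase). The cells were treated with compounds alongside ICI-182,780 10.0nM for 22hr, and live-cell protease fluorescence was quantified with CellTiter-Fluor.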
# [7] = qHTS assay to identify small molecule agonists of the estrogen receptor beta (ER-beta) signaling pathway - cell viability counter screen (AID 1259380); also: nearly all actives have a fitted effect of over 30% in size; also: potency is read from the fitted curve at half-maximal effect
# How it was run: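 CellTiter-Glo read, 30 min RT, same wells as bla assay; cells ER-beta-UAS-bla HEK293T; 16 hr compound, 37C; medium 2% charcoal-stripped FBS.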
# [8] = qHTS assay to identify small molecule agonists or antagonists of the thyroid stimulating hormone receptor (TSHR) signaling pathway - wild type cell line counter screen (AID 1259384; calls by dose curve; also: potency is read from the fitted curve at half-maximal effect)
# How it was run: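 Wild-type HEK293 cells were plated 18 h at 37 C/5% CO2, pin-dosed with compound plus Ro20-1724 medium, held 30 min at room temperature, then given cAMP-d2 and anti-cAMP-cryptate; fluorescence was read after 1 h. Fifteen concentrations, triplicate.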
# [9] = target: Estrogen receptor (Homo sapiens) (UniProt P03372); assay: qHTS assay to identify small molecule agonists of the estrogen receptor alpha (ER-alpha) signaling pathway in the presence of an antagonist (AID 1259383; calls by dose curve; also: top concentration of the series differs between compounds; nearly all actives have a fitted effect of over 15% in size)
# Sequence of Estrogen receptor (Homo sapiens) (P03372 whole entry, looked up): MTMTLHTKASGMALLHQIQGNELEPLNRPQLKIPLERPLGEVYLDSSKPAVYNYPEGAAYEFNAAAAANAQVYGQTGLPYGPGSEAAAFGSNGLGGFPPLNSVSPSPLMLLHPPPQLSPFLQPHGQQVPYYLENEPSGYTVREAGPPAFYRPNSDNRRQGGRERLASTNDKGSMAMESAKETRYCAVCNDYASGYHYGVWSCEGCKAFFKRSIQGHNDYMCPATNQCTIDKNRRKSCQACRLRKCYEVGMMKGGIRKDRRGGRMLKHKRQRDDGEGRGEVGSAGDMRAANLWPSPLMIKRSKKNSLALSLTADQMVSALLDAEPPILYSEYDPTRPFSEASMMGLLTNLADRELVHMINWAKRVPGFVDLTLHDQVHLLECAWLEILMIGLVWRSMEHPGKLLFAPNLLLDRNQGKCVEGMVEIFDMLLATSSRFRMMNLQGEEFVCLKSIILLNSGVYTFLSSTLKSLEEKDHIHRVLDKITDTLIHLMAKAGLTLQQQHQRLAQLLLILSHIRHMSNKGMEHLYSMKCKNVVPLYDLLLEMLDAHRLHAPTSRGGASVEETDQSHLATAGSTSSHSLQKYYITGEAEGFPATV
# How it was run: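 Stably transfected VM7Luc4E2 reporter cells, kept 5 days in charcoal-stripped serum, received ICI-182,780 at 10.0nM final before compound addition. Following 22hr incubation at 37C and 5% CO2, luciferase signal was read by luminescence.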
# [10] = target: Thyrotropin receptor (Homo sapiens) (UniProt P16473); assay: qHTS assay to identify small molecule antagonists of the thyroid stimulating hormone receptor (TSHR) signaling pathway (AID 1259385; calls by dose curve; also: nearly all actives have a fitted effect of over 20% in size; also: potency is read from the fitted curve at half-maximal effect)
# Sequence of Thyrotropin receptor (Homo sapiens) (P16473 whole entry, looked up): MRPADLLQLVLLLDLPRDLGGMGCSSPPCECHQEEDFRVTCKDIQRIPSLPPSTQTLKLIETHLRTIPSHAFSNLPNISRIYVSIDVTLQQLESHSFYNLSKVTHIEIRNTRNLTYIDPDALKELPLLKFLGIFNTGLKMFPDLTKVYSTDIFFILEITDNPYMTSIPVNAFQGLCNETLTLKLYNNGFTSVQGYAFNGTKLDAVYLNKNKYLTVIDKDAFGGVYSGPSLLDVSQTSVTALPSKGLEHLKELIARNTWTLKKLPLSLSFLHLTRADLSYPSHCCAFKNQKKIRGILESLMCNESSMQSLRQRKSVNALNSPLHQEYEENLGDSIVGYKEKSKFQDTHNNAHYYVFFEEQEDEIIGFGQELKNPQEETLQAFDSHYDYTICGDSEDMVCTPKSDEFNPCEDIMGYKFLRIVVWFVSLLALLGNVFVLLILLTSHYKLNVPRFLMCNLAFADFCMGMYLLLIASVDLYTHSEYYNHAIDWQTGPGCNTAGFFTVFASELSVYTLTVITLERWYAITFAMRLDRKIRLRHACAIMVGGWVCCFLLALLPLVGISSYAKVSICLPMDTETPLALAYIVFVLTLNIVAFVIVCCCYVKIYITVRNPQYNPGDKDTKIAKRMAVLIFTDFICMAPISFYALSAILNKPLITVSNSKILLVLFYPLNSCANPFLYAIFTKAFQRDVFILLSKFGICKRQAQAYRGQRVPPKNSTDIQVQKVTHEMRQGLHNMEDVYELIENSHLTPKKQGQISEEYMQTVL
# How it was run: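 TSHR-HEK293 cells were plated and held 18 h at 37C/5% CO2, then given compound plus Ro20-1724 and stimulated with TSH at 1.5 ng/mL final. After 30 min at room temperature, cAMP was detected with cAMP-d2/anti-cAMP-cryptate (1 h) by fluorescence.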
Compound,Potency [1],Potency [2],Potency [3],Potency [4],Potency [5],Potency [6],Potency [7],Potency [8],Potency [9],Potency [10]
CCN(CC)c1ccc(C(=C2C=CC(=[N+](CC)CC)C=C2)c2cc(S(=O)(=O)O)ccc2S(=O)(=O)[O-])cc1,inactive,inactive,26.6 µM (active),inactive,inactive,23.7 µM (active),,,,
CCCCO,inactive,inactive,inactive,,inactive,inactive,inactive,inactive,,
CCC(C)(C)CC,inactive,inactive,inactive,,inactive,inactive,inactive,,,
O=C(Cl)c1cc(C(=O)Cl)cc(C(=O)Cl)c1,inactive,inactive,inactive,,,inactive,inactive,inactive,inactive,68.6 µM (active)
CC(C)Nc1ccc(NC(C)C)c2c1C(=O)c1ccccc1C2=O,inactive,inactive,11.3 µM (active),,inactive,11.3 µM (active),,inactive,inactive,
Nc1cc(C(=O)O)c(O)c(S(=O)(=O)O)c1,inactive,inactive,inactive,,inactive,inactive,inactive,inactive,,
OCc1cc(C(O)CNCCCCCCOCCCCc2ccccc2)ccc1O (stereo not given),inactive,16.8 µM (active),26.6 µM (active),,,11.9 µM (active),21.1 µM (active),0.0009 µM (active),inactive,inactive
CC(C)(CO)[N+](=O)[O-],inactive,inactive,inactive,,inactive,inactive,inactive,,,
CCCCCCCCCCCCCCCCCCOS(=O)(=O)O,inactive,48.6 µM (active),inactive,,,inactive,48.6 µM (active),inactive,inactive,
CCCCOC(=O)CCCCCCCC(=O)OCCCC,inactive,inactive,inactive,,inactive,inactive,inactive,inactive,,
O=C(NCC1CN(c2ccc(N3CCOCC3=O)cc2)C(=O)O1)c1ccc(Cl)s1 (stereo not given),inactive,inactive,inactive,,,inactive,,inactive,inactive,inactive
COc1ccc(C)cc1[N+](=O)[O-],inactive,inactive,inactive,,inactive,inactive,inactive,inactive,,
CCCCC(CC)COC(=O)COc1ccc(Cl)cc1Cl (stereo not given),inactive,inactive,inactive,,inactive,inactive,,inactive,inactive,
Cc1ccc(N=Nc2c(O)c(C(=O)O)cc3ccccc23)c(S(=O)(=O)O)c1,inactive,inactive,23.6 µM (active),,inactive,23.6 µM (active),inactive,inactive,,inactive
CCC(=O)O[C@]1(C(=O)CCl)[C@@H](C)C[C@H]2[C@@H]3CCC4=CC(=O)C=C[C@]4(C)[C@@]3(F)[C@@H](O)C[C@@]21C,inactive,29.8 µM (active),inactive,0.0007 µM (active),inactive,inactive,,inactive,inactive,
CCCCC(=O)OCC(=O)[C@H]1[C@H](C)C[C@H]2[C@@H]3C[C@H](F)C4=CC(=O)C=C[C@]4(C)[C@@]3(F)[C@@H](O)C[C@@]21C,inactive,inactive,inactive,0.0067 µM (active),inactive,inactive,,inactive,inactive,inactive
COc1cc(Cl)c(OC)cc1N,inactive,inactive,inactive,,inactive,inactive,inactive,inactive,,
CCc1c(C(=O)NN2CCCCC2)nn(-c2ccc(Cl)cc2Cl)c1-c1ccc(Br)cc1,inactive,4.33 µM (active),inactive,,,inactive,,inactive,inactive,inactive
C[C@@H]1C[C@H]2O[C@@]3(O[C@@H]2C(C)(C)O)[C@H](O)[C@@]2(C)[C@@H]4CC[C@H]5C(C)(C)[C@@H](O[C@@H]6OC[C@@H](O)[C@H](O)[C@H]6O)CC[C@@]56C[C@@]46CC[C@]2(C)[C@@H]13,inactive,inactive,inactive,inactive,inactive,inactive,,inactive,inactive,inactive
COC(=O)C1=C(C)NC(COC(N)=O)=C(C(=O)OC(C)C)C1c1cccc(Cl)c1Cl (stereo not given),inactive,inactive,inactive,inactive,inactive,inactive,,inactive,inactive,inactive

Compound,Potency [1],Potency [2],Potency [3],Potency [4],Potency [5],Potency [6],Potency [7],Potency [8],Potency [9],Potency [10]
CC1OC(=O)C(C)OC1=O (stereo not given),inactive,inactive,inactive,,inactive,inactive,,inactive,inactive,inactive
O=[N+]([O-])c1cccc(S(=O)(=O)O)c1,inactive,2.2 µM (active),62.1 µM (active),,inactive,inactive,24.7 µM (active),,,
C#CCN(C)CCCOc1ccc(Cl)cc1Cl,inactive,inactive,inactive,,inactive,inactive,,,inactive,
CN1CCC(N(Cc2cccs2)c2ccccc2)CC1,inactive,inactive,inactive,,inactive,inactive,,inactive,inactive,inactive
O=C1OC(=O)C2C3C=CC(C3)C12 (stereo not given),inactive,inactive,inactive,,inactive,inactive,inactive,inactive,,inactive
C=CC(=O)OCCOc1ccccc1,inactive,inactive,inactive,,,inactive,,inactive,,
O=C1OC(CN2CCOCC2)CN1/N=C/c1ccc([N+](=O)[O-])o1 (stereo not given),inactive,inactive,,inactive,inactive,,inactive,inactive,inactive,inactive
Nc1ncn([C@H]2C[C@H](O)[C@@H](CO)O2)c(=O)n1,inactive,,inactive,,inactive,inactive,inactive,,,
Nc1cccc(S(=O)(=O)c2cccc(N)c2)c1,inactive,,inactive,,inactive,inactive,inactive,inactive,inactive,
COc1cc2nc(N(C)CCCNC(=O)C3CCCO3)nc(N)c2cc1OC (stereo not given),inactive,inactive,,,inactive,23.7 µM (active),inactive,inactive,inactive,inactive
COc1cc(C(=O)OCCCN2CCCN(CCCOC(=O)c3cc(OC)c(OC)c(OC)c3)CC2)cc(OC)c1OC,inactive,inactive,,inactive,inactive,13.3 µM (active),23.7 µM (active),inactive,inactive,inactive
CO[C@@H]1[C@H](OC(=O)/C=C/C=C/C=C/C=C/C(=O)O)CC[C@]2(CO2)[C@H]1[C@@]1(C)O[C@@H]1CC=C(C)C,inactive,inactive,,,inactive,inactive,inactive,inactive,inactive,inactive
COc1ccc(-c2nc3ccc(C4=NNC(=O)CC4C)cc3[nH]2)cc1 (stereo not given),inactive,,inactive,inactive,inactive,inactive,inactive,inactive,inactive,
CCCCCCCCCc1ccc(OCCOCCO)cc1,inactive,,5.74 µM (active),inactive,,22.8 µM (active),20.4 µM (active),inactive,,
CNCCCCOc1ccccc1Cc1ccccc1,inactive,11.9 µM (active),,,,inactive,11.9 µM (active),inactive,inactive,
C[N+]1(CC2COC(c3ccccc3)(C3CCCCC3)O2)CCCCC1 (stereo not given),inactive,inactive,,,inactive,inactive,inactive,inactive,inactive,inactive
CN(Cc1ccc(C(C)(C)C)cc1)Cc1cccc2ccccc12,inactive,,inactive,,23.7 µM (active),inactive,26.6 µM (active),,inactive,
CCCNCC(O)COc1ccccc1C(=O)CCc1ccccc1 (stereo not given),inactive,,inactive,,23.7 µM (active),inactive,26.6 µM (active),inactive,,
CCCCC(CC)CN1C(=O)C2C3C=CC(C3)C2C1=O (stereo not given),inactive,,inactive,,inactive,,,inactive,inactive,inactive
CC(C)CC(=O)C1C(=O)c2ccccc2C1=O,inactive,,inactive,inactive,inactive,,,inactive,inactive,
